LDHA inh = qHTS assay for inhibitors of human lactate dehydrogenase; activity change, % (values are at about 110 or 230 µM); purified LDHA, NADH/diaphorase-resazurin fluorescence; stronger effect = lower value; L-lactate dehydrogenase A chain (Homo sapiens), P00338; 480,000 compounds, 0.15% hits; in the data active = activity change below about -30%; inconclusive = mostly about -25% to -30%;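 note: plate controls were DMSO wells for no effect and wells without enzyme for full effect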
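Remaining NADH was detected by diaphorase (0.133 mg/mL) converting 37 µM resazurin to fluorescent resorufin, read at 0 and 20 minutes. The preceding 5-minute room-temperature reaction used 2 nM LDHA, 0.2 mM sodium pyruvate and 0.06 mM NADH at pH 7.4.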
TDP1 cell noCPT = qHTS for Inhibitors of human tyrosyl-DNA phosphodiesterase 1 (TDP1): qHTS in cells in absence of CPT; DT40 Tdp1-/- hTDP1 cells, no CPT, ATP luminescence, 48 h; Potency, µM (top dose mostly 46.2 µM), for the others: at the highest dose activity change, negative = growth inhibition, hits mostly inhibitors; 420,000 compounds, 15% hits; AID 686978, 2013; note: potency is the fitted concentration of half-maximal effect; nearly all actives have a fitted effect of over 55% in size
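Camptothecin absent (DMSO only). Human TDP1-complemented DT40 knockout cells, 400 cells/well, 37 °C for minimum 48 hr; ATP measured via CellTiter-Glo, 30 min dark incubation, luminescence.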
Gal4-VP16 FLuc = VP16 counterscreen qHTS for inhibitors of ROR gamma transcriptional activity. AID 2546, 2010. Drosophila S2 Gal4-VP16 UAS-luciferase, luminescence, 20 h. 310,000 compounds, 3.5% hits. Potency, µM (top dose mostly 53.6 µM), for inactives: at the highest dose activity, negative = inhibition, hits mostly inhibitors;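 note: Gal4-VP16 expression switched on by copper sulfate through the metallothionein promoter; potency is the fitted concentration of half-maximal effect; nearly all actives have a fitted effect of over 50% in size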
DT40 TDP1 CPT = qHTS for Inhibitors of human tyrosyl-DNA phosphodiesterase 1 (TDP1): qHTS in cells in presence of CPT; chicken DT40 Tdp1-/-;hTDP1 cells + 20 nM CPT, ATP luminescence, 48 h; Potency, µM (titrated, usually from 46.2 µM), without a hit: top-dose activity change, negative = growth inhibition, usual class: inhibitors; 420,000 compounds, 12% hits; AID 686979, 2013; note: potency is the fitted concentration of half-maximal effect; nearly all actives have a fitted effect of over 55% in size
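Chicken DT40 Tdp1-/- cells complemented with human TDP1, 400 cells/well, exposed to compounds plus 20 nM camptothecin for at least 48 h at 37 C; viability read as ATP content by CellTiter-Glo luminescence.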
IL-1B inflam inh = qHTS for Inhibitors of Inflammasome Signaling: IL-1-beta AlphaLISA Primary Screen; THP-1 LPS/ATP IL-1B secretion, AlphaLISA, 16 h; stronger effect = lower value; activity change, % at 57.5 µM; 360,000 compounds, 4.7% hits; AID 743279, 2014; in the data active = activity change below about -50%; inconclusive = mostly about -30% to -49%
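THP-1 cells pretreated 1 hr with compounds (up to 57.5 uM final), then stimulated with LPS (250 ng/mL final) plus ATP (1.25 mM final); secreted IL-1B measured by AlphaLISA after 16 hr, decreased signal indicating inhibition.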
RORg inh = qHTS for inhibitors of ROR gamma transcriptional activity | Drosophila S2 Gal4-RORgamma UAS-luciferase reporter, 20 h | Potency, µM (titrated, usually from 53.6 µM), inactives show at the top dose activity change, negative = inhibition, usual class: inhibitors | 310,000 compounds, 5.4% hits; note: potency is the fitted concentration of half-maximal effect; nearly all actives have a fitted effect of over 60% in size
Target sequence (P51450 whole entry, looked up, the tested form may be a part): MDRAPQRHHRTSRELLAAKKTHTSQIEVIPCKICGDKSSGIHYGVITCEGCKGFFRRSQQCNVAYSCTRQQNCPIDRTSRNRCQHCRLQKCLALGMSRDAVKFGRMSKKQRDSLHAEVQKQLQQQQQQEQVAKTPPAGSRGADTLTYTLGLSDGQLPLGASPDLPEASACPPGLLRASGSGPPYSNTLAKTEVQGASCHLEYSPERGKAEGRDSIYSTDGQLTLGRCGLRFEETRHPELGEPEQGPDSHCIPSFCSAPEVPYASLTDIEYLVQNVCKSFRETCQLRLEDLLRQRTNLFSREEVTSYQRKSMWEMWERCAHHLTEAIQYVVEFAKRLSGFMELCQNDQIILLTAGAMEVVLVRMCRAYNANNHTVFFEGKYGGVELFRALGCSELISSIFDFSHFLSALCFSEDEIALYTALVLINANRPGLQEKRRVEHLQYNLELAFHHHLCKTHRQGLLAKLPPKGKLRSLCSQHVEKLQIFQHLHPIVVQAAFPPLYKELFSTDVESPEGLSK
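Read-out: Photinus luciferase luminescence; inhibitors lower reporter signal. Insect Schneider cells with Gal4-ROR gamma fusion under metallothionein promoter, UAS reporter; 700 uM final copper sulfate induction, 20 hr, ambient temperature.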
An asterisk follows results filed as active; ? = inconclusive; nt = not tested or not shown; [ ] = another dose, or the depositor's remark. A selection: hits, their analogues and other compounds. The true share with any hit is near 18%. Unless noted, calls come from the whole dose curve; as a rule, active = well fitted curve in the direction sought with a large enough effect; inconclusive = small, poorly fitted or top-dose-only effect, or another doubt; inactive = no such curve, though single readings can be large; an effect the other way counts as inactive or inconclusive. Unless noted, % is set by controls: 0 for no effect and ±100 for the full control effect.

SMILES	LDHA inh	TDP1 cell noCPT	Gal4-VP16 FLuc	DT40 TDP1 CPT	IL-1B inflam inh	RORg inh
N#Cc1ccc(COc2ccccc2C(=O)Nc2ccccc2)cc1	9	nt	nt	nt	nt	nt
COc1ccc(NC(=O)C[C@H]2C(=O)N(c3ccc(OC)cc3)C[C@@H]2c2ccc(Br)cc2)cc1	5	23µM*	nt	?	-26	nt
CC(C)(CSc1ncccn1)NS(=O)(=O)c1ccccc1	-11	-10%	-2%	-3%	-2	-27%
CCN(NC(=O)c1ccc(CNC(N)=O)cc1)c1ccc(C)cc1	3	nt	nt	nt	nt	nt
Cc1cccc(NC(=S)NC2CCN(Cc3ccccc3)CC2)c1C	-5	?	-88%	?	-8	?
COc1c(Cl)cc(Cl)cc1CNCc1cccnc1	-7	nt	nt	nt	nt	nt
Cc1ccc(C(=O)CC(=O)c2ccc(C)cc2O)cc1	-7	18µM*	?	?	-12	8.9µM*
O=C(COc1ccccc1)NC(=S)Nc1ccc(Br)cn1	-7	-2%	?	-1%	9	13µM*
O=C(CN1C(=O)c2cccc3cccc1c23)N1CCc2ccccc2C1	0	12µM*	3%	21µM*	-14	24%
O=S(=O)(NCc1ccccn1)c1ccccn1	-1	3%	-1%	5%	28	11µM*
S=C(Nc1ccc(Cl)cc1)NC1CC1	2	nt	nt	nt	nt	nt
CCOC(=O)c1cnc2ccc(C)cc2c1N(C)Cc1ccccc1	5	?	-11%	?	-68*	-35%
CC(=O)Nc1ccc(NC(=O)CCc2c(C)nc3c(c(C)nn3-c3ccccc3)c2C)cc1	0	-24%	nt	-16%	nt	nt
Cc1cc(C)c(/C=C/C(=O)Nc2sccc2C#N)cc1C	5	nt	nt	nt	nt	nt
O=C(COC(=O)c1ccc(-c2ccc([N+](=O)[O-])cc2)o1)NC(=O)NC1CCCCC1	-5	?	-20%	?	16	?
CC(=O)N(C)Cc1ccc(C(=O)CCl)cc1	-2	0.92µM*	-1%	1µM*	-106*	24%
CC(=O)c1sc2nc(C)c3c(c2c1N)CCCC3	4	?	-12%	0%	nt	-14%
Cc1ccc(Nc2nc(N)nc(CN3CCN(c4ccccc4F)CC3)n2)cc1	-2	?	-4%	?	-13	11µM*
NC(=S)N/N=C/c1ccc(-c2ccc(Cl)c(Cl)c2)o1	-4	13µM*	2µM*	23µM*	21	2.5µM*
Cc1cc(N2CCCC2)ccc1/C=C1/C(=O)N(C)C(=S)N1C	10	8.2µM*	-27%	9.2µM*	27	-3%
CS(=O)(=O)N(CC(=O)N1CCN(C(c2ccccc2)c2ccccc2)CC1)C1CCCCC1	0	-10%	-1%	-16%	-15	13µM*
CC(C)C(=O)Nc1ccc(-c2csc(NCc3ccco3)n2)cc1	1	nt	nt	nt	nt	nt
CCCn1cc(SCC(=O)Nc2cccc(C)c2)c2ccccc21	9	nt	nt	nt	nt	nt
COc1cccc(-c2nc(SCC(=O)Nc3ccc4c(c3)OCCO4)c(-c3ccc(C)cc3)[nH]2)c1	-6	23µM*	nt	?	nt	nt
CCCCNC(=O)c1cccc(I)c1	1	nt	nt	nt	nt	nt
SMILES	LDHA inh	TDP1 cell noCPT	Gal4-VP16 FLuc	DT40 TDP1 CPT	IL-1B inflam inh	RORg inh
CCCn1nnnc1NCc1ccc(SC)cc1	0	-4%	5%	-9%	-58*	-3%[1.91 µM]
O=C(NCC1Cc2cccc(-c3cccnc3)c2O1)c1ccc2cc[nH]c2c1 (configuration not stated)	nt	26µM*	nt	2.9µM*	nt	nt
CCOC(=O)c1cc(NCc2ccc(CC)cc2)ccc1N1CCOCC1	11	nt	nt	nt	nt	nt
COc1ccc(CNC(=O)C(=O)c2c[nH]c3ccccc23)cc1	-8	nt	nt	nt	nt	nt
Cc1ccccc1C(=O)NC1CCN(Cc2ccccc2)CC1	-7	1%	7%	0%	57	-4%
Cc1ccc2c(COC(=O)C3CCC(C(C)(C)C)CC3)cc(=O)oc2c1C (configuration not stated)	12	nt	nt	nt	nt	nt
O=C(O)c1ccc2c3n(nc2c1)-c1ccc(Cl)cc1CO3	5	-9%	3.2µM*	-24%	22	7.1µM*
COc1ccc(C2NC(=O)NC(C)=C2C(=O)OC2CCC(C)CC2)cc1 (configuration not stated)	1	18µM*	-15%	?	-65*	?
COc1ccccc1CNS(=O)(=O)c1ccc(N2CCCCS2(=O)=O)cc1	0	23µM*	nt	?	nt	nt
CCC(=O)c1ccc(OCCSc2ncccn2)cc1	-5	18µM*	-6%	?	-6	11µM*
C#CCN(C[C@H]1[C@H](OC(=O)NCc2ccc(OC)c(OC)c2)[C@H](OC(=O)NCc2ccc(OC)c(OC)c2)C[C@@H](C(=O)OC)[C@H]1C(=O)OC)S(=O)(=O)c1ccc(C)cc1	0	13µM*	nt	21µM*	-14	nt
CCOC(=O)c1ccc(NC(=O)CN2C(=O)COc3ccc(Cl)cc32)cc1	-8	16µM*	nt	13µM*	nt	nt
COCCCNc1nc(NCc2cccc(Cl)c2)c2cnn(C)c2n1	2	18µM*	nt	?	nt	nt
CCN(C(=O)c1cc2c(Cl)nc3ccc(C)cc3c2s1)c1cc(OC)ccc1OC	2	15µM*	nt	?	nt	nt
Cc1ccc(O)c2ncccc12	nt	4.7µM*	8.9µM*	?	nt	5µM*
Cc1ccccc1-c1cnc(C(O)c2cccc(C)c2C)[nH]1 (configuration not stated)	-5	?	nt	?	-7	nt
C[C@@H](C(=O)NCc1ccccc1)N1C(=O)C2CC=CCC2C1=O (some centres not stated)	-4	-7%	-8%	3%	11	-24%
O=C(CSc1ccc(-c2cccs2)nn1)N1CCCCCC1	-1	23µM*	29%	?	0	?

Compound activity deposited in PubChem BioAssay by National Center for Advancing Translational Sciences (NCATS).
